{"source": "PubChem BioAssay"}
{"assay": "HepG2 cell viability effects, profiling panel, calcein-AM fluorescence, 48 h, basal (AID 1164); further: test concentration not given here", "conditions": "higher = more signal"}
{"smiles": "COCC(=C=CC[C@H](O)c1cccc(OCCO)c1)C[C@H](O)COCc1ccccc1", "z-score": 0.0978}
{"smiles": "C=CCOC(=O)[C@H]1[C@@H]2C(=O)O[C@@H](c3ccccc3)[C@@H](c3ccccc3)N2[C@@H](c2ccc(OCCOC(=O)[C@H]3C[C@H]4C(=O)N[C@@H](CCCCNC(C)=O)C(=O)N4[C@H]3c3cccc(OCCO)c3)cc2)[C@]12C(=O)Nc1ccc(I)cc12", "z-score": -0.621}
{"smiles": "Cc1c(NC(=O)/C(C#N)=C/c2ccccc2Cl)c(=O)n(-c2ccccc2)n1C", "z-score": 1.02}
{"smiles": "C=C(C(=O)CC[C@@H](OC(=O)c1ccccc1-c1ccccc1C(=O)O)c1ccccc1OCCO)C(C)C", "z-score": -0.188}
{"smiles": "COc1ccc([Si](C)(C)[C@@H]2[C@@H](CC(=O)N3Cc4ccccc4C[C@H]3CO)O[C@]3(C(=O)N(Cc4ccc(N5CCC5=O)cc4)c4ccccc43)[C@H]2C)cc1", "z-score": 0.437}
{"smiles": "C=C[C@@H](OC)[C@H](OC(=O)Nc1ccc(OC)cc1)c1ccc(OC)c(O)c1", "z-score": -0.192}
{"smiles": "CCOC(=O)C1=CCC(c2ccco2)N(S(=O)(=O)c2ccc(C)cc2)C1", "note": "(stereo unspecified)", "z-score": 0.34}
{"smiles": "C=CCNC(=O)[C@H]1[C@@H]2C(=O)O[C@@H](c3ccccc3)[C@@H](c3ccccc3)N2[C@@H](c2ccc(OCCO)cc2)[C@]12C(=O)N(C(=O)OCCOC)c1ccc(C#Cc3ccc(OC)cc3)cc12", "z-score": -0.652}
{"smiles": "CN1C=C(C(=O)OCCS(C)(=O)=O)C(C(=O)OCCS(C)(=O)=O)=CC(c2ccc(CO)cc2)=CC1c1cccs1", "note": "(stereo unspecified)", "z-score": 0.977}
{"smiles": "COC(=O)C1N=C(c2ccc(OCCCO)cc2)N(c2ccccc2)O1", "note": "(stereo unspecified)", "z-score": 0.634}
{"smiles": "CC(C)N1CC=CC23O[C@@H]4/C=C\\CCCOC(=O)C4[C@H]2C(=O)N(CCCCCCO)[C@@H]3C1=O", "note": "(stereo partly specified)", "z-score": 0.922}
{"smiles": "COc1cc(NN2C(C(O)C3CCCCC3)C=CC3C(=O)N(c4ccccc4)C(=O)C32)cc(OC)c1OC", "note": "(stereo unspecified)", "z-score": 0.736}
{"smiles": "O=C(NCC(O)CO)[C@@]1(CCS(=O)(=O)c2ccccc2)COC(c2ccc(OCCCO)cc2)=N1", "note": "(stereo partly specified)", "z-score": 0.261}
{"smiles": "NCCCCCNC(=O)[C@@H]1C[C@@H]2C(=O)N3CCC[C@H]3C(=O)N2[C@@H]1c1ccc(O)cc1", "z-score": 0.2}
{"smiles": "CCCNC(=O)[C@@]1(Sc2ccc(C)cc2)CC(=O)N(C2CCCCC2)[C@@H]1c1ccc(CO)cc1I", "z-score": 0.265}
{"smiles": "COC(=O)C1=CC(CCCO)=CC(C)N(Cc2cccc(OC(F)(F)F)c2)C=C1C(=O)OC", "note": "(stereo unspecified)", "z-score": 0.966}
{"smiles": "C=CCC(OC(C)=O)[C@@H]1[C@@H](N(Cc2ccc(-c3ccccc3)cc2)C(=O)c2ccc(C)cc2)c2cc(OCCCO)ccc2N1C(=O)Cc1ccc2ccccc2c1", "note": "(stereo partly specified)", "z-score": 0.769}
{"smiles": "CCCCCCCCCCC(O)C1C=CC2C(=O)N(c3ccccc3)C(=O)C2N1Nc1ccccc1F", "note": "(stereo unspecified)", "z-score": -0.016}
{"smiles": "CCOC(=O)C[C@H]1[C@H](OC(=O)c2ccc(-c3ccccc3)cc2)[C@@H](NC(=O)Cc2ccc(OC)cc2)c2cc(OCCCO)ccc2N1C(=O)Cc1ccc(OC)cc1", "z-score": 0.834}
{"smiles": "Cc1ccccc1C(O)C1C=CC2C(=O)NC(=O)C2N1Nc1ccc(Cl)cc1Cl", "note": "(stereo unspecified)", "z-score": -0.245}
{"smiles": "COCCOC(=O)N1C(=O)[C@@]2(c3cc(C#CCC(C(=O)OC)C(=O)OC)ccc31)[C@H](c1ccc(OCCO)cc1)N1[C@H](c3ccccc3)[C@H](c3ccccc3)OC(=O)[C@H]1[C@@H]2C(=O)Nc1nc2ccccc2s1", "z-score": 0.278}
{"smiles": "O=C1C[C@@](C(=O)NCC(F)(F)F)(c2ccc([N+](=O)[O-])cc2)[C@@H](c2ccc(CO)cc2)N1CC12CC3CC(CC(C3)C1)C2", "z-score": -1.57}
{"smiles": "CCOC(=O)C[C@H]1[C@H](OC(=O)c2ccccc2-c2ccccc2)[C@@H](NC(=O)c2ccc3ccccc3n2)c2cc(OCCCO)ccc2N1C(=O)c1ccccc1", "z-score": 0.305}
{"smiles": "COCCOC(=O)N1C(=O)[C@@]2(c3cc(C#CCNC(N)=O)ccc31)[C@H](c1ccc(O)cc1)N1[C@H](c3ccccc3)[C@H](c3ccccc3)OC(=O)[C@H]1[C@@H]2C(=O)N1CCN(c2ncccn2)CC1", "z-score": 0.527}
{"smiles": "C=CC[C@H](OC(=O)Nc1ccc(SC)cc1)c1ccc(OCCO)cc1", "z-score": -0.91}
{"smiles": "C[C@]1(C(=O)O)c2ccccc2C(=O)N(Cc2ccc(OC(F)(F)F)cc2)[C@H]1c1ccc(CO)cc1", "z-score": -0.167}
{"smiles": "CN(C)CCCCCCNC(=O)[C@@H]1C[C@@H]2C(=O)N[C@@H](CCCCN)C(=O)N2[C@@H]1c1ccc(O)cc1", "z-score": -0.521}
{"smiles": "CC(C)C(=C=CC[C@@H](O)c1cccc(OCCO)c1)C[C@@H](O)c1ccccn1", "z-score": -0.295}
{"smiles": "CCOC(=O)C1=CC[C@@H](c2ccccc2)N(S(=O)(=O)c2ccc(C)cc2)[C@H]1c1cccc(OC)c1", "z-score": -0.0906}
{"smiles": "CC(C)=CCCC(C)=CC(O)C1C=CC2C(=O)N(c3ccccc3)C(=O)C2N1Nc1ccccc1F", "note": "(stereo unspecified)", "z-score": 0.443}
{"smiles": "C=CCC(OC(C)=O)[C@@H]1[C@@H](N(Cc2ccc(-c3cccc(C(F)(F)F)c3)o2)C(=O)Cc2ccc(OC)cc2)c2cc(OCCCO)ccc2N1C(=O)Cc1ccc2ccccc2c1", "note": "(stereo partly specified)", "z-score": 0.73}
{"smiles": "NC(=O)NCC#Cc1ccc2c(c1)[C@]1(C(=O)N2)[C@H](C(=O)N2CCN(c3ncccn3)CC2)[C@H]2C(=O)O[C@H](c3ccccc3)[C@H](c3ccccc3)N2[C@@H]1c1ccc(OCCO)cc1", "z-score": -1.12}
{"smiles": "COCCOC(=O)N1C(=O)[C@@]2(c3cc(C#CC4=CCCCC4)ccc31)[C@H](c1ccc(O)cc1)N1[C@H](c3ccccc3)[C@H](c3ccccc3)OC(=O)[C@H]1[C@@H]2C(=O)NC[C@H](O)c1ccccc1", "z-score": 0.778}
{"smiles": "COCC(=C=CC[C@@H](O)c1cccc(OCCO)c1)CCO", "z-score": 0.356}
{"smiles": "Cc1ccc(S[C@]2(C(=O)NC(C)C)CC(=O)N(C(C)C)[C@@H]2c2ccc(CO)cc2I)cc1", "z-score": 0.0096}
{"smiles": "O=C1O[C@H](c2ccccc2)[C@H](c2ccccc2)N2[C@H]1[C@@H](C(=O)N1CCCCCCC1)[C@]1(C(=O)Nc3ccc(C#CC4(O)CCCCCC4)cc31)[C@H]2c1ccc(O)cc1", "z-score": 1.68}
